Data: PubChem BioAssay (NCATS)
Records with an inconclusive call do not appear. Active and inactive are the calls of the source. The call rests on the fitted dose curve; in most records, active means well fitted cell-killing curve with a large enough effect; inconclusive means small, poorly fitted or top-dose-only effect; inactive means no such curve, though single readings can be large or run the other way.

Test: qHTS of pediatric cancer cell lines to identify multiple opportunities for drug repurposing: Primary screen for NB-EBc1 cells (AID 1347095);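 further: plate controls were DMSO neutral control for no effect and bortezomib for full effect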
Conditions: NB-EBc1 neuroblastoma viability, CellTiter-Glo luminescence, 48 h; series mostly up to 46 µM; activity change, negative = cytotoxic: at the top concentration
In short: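 500-1,000 cells/well; 5 h pre-incubation 37 °C/5% CO2; compound pinned; 48 h; CellTiter-Glo, 15 min RT; luminescence. MIPE 11-pt from 0.78 nM, NPC 8-pt from 0.59 nM final. Bortezomib 2.3 µM final as positive control.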

Compound	activity change, negative = cytotoxic
Cn1c(=O)c2c(ncn2CC(=O)O)n(C)c1=O	6.78% (inactive)
O=[N+]([O-])c1nccn1CO[C@@H](CO)[C@H](O)CO	38.7% (inactive)
CC(=O)OCC(=O)Nc1cc(C#N)cc(NC(=O)COC(C)=O)c1Cl	30.5% (inactive)
CC1(C)O[C@@H]2C[C@H]3[C@@H]4C[C@H](F)C5=CC(=O)C=C[C@]5(C)[C@@]4(F)[C@@H](O)C[C@]3(C)[C@]2(C(=O)CO)O1	-0.703% (inactive)
CCCC(=O)Nc1ccc(O)c(C(C)=O)c1	22.2% (inactive)
O=[N+]([O-])c1cncn1CCN1CCOCC1	57.1% (inactive)
CCOc1ncc(F)c(=O)[nH]1	20.4% (inactive)
CCc1cc(S(=O)(=O)O)c2cc(C(C)C)cccc1-2	10.7% (inactive)
Cc1ccccc1N1CCN(CCc2nnc3n2CCCC3)CC1	2.45% (inactive)
CN1C(=O)c2ccccc2C1=O	13.3% [at 92.7 µM] (inactive)
Nc1nnnn1-c1ccccc1	9.06% (inactive)
CCOC(=O)c1ccc(NC(=O)CN2CCCCC2)cc1	24.4% (inactive)
Brc1ccccc1-c1ccccc1	23.8% [at 92.7 µM] (inactive)
CCNC(=O)NCCCOc1cccc(CN2CCCCC2)c1	-1.4% (inactive)
CO/N=C(/C(=O)N[C@@H]1C(=O)N2C(C(=O)OCOC(=O)C(C)(C)C)=C(C)CS[C@H]12)c1csc(N)n1	13% (inactive)
Cc1c(N)cccc1C(F)(F)F	13.8% (inactive)
OC[C@]1(O)OC[C@@H](O)[C@H](O)[C@@H]1O	28.6% (inactive)
COC(=O)c1cc(Cl)ccc1OC	23.6% (inactive)
CCCc1ncc(C(=O)O)s1	10.8% (inactive)

Compound	activity change, negative = cytotoxic
CCOc1ccc(NS(=O)(=O)c2ccc(N)cc2)nn1	11.2% (inactive)
CCCc1c2oc(C(=O)O)cc(=O)c2cc2c(=O)cc(C(=O)O)n(CC)c12	13.4% (inactive)
O=C(O)Cn1cnnn1	22.1% (inactive)
COc1cc(OC)nc(O[C@H](C(=O)O)C(OC)(c2ccccc2)c2ccccc2)n1	9.91% (inactive)
CCCCCCCCCCCCCCCCCCN(C)C	0.141% (inactive)
C=C(C)C(=O)OCC(O)CO (stereo not drawn)	-4.82% (inactive)
CNC(=O)c1c(I)c(NC(C)=O)c(I)c(C(=O)O)c1I	19.9% (inactive)
Cc1nc([N+](=O)[O-])cn1-c1ccc([N+](=O)[O-])cc1	22.8% (inactive)
O=C(CCCCCCCCC#CI)Oc1ccccc1	2.73% (inactive)
C=CC[N+]1([C@H]2C[C@H]3[C@@H]4CC[C@H]5C[C@H](OC(C)=O)[C@@H](N6CCCCC6)C[C@]5(C)[C@H]4CC[C@]3(C)[C@H]2OC(=O)CC)CCCCC1	37.8% (inactive)
CO/N=C(/C(=O)N[C@@H]1C(=O)N2C(C(=O)[O-])=C(C[n+]3ccn4ncccc43)CS[C@H]12)c1nsc(N)n1	17.4% (inactive)
C/C(=N\O)[C@@H](C)NCC(C)(C)CN[C@H](C)/C(C)=N/O	14.3% (inactive)
CNC[C@H](O)[C@@H](O)[C@H](O)[C@H](O)CO	7.64% (inactive)
COc1ccc(CCC(C)=O)cc1	5.98% (inactive)
Cc1ccccc1C(=O)N1CC/C(=N\OS(=O)(=O)O)c2ccc(Cl)cc21	16.3% (inactive)
CCn1ccc(NS(=O)(=O)c2ccc(N)cc2)nc1=O	25.7% (inactive)
O=C(O)/C=C(\CC(=O)O)C(=O)O	21.3% (inactive)
[O-][n+]1cccc(/C(Cl)=N/OC[C@@H](O)CN2CCCCC2)c1	20% (inactive)
CC1CC(=O)NN=C1c1ccc(NCC(C)(C)NCC(O)COc2cc(Cl)ccc2C#N)cc1 (stereo not drawn)	-1.34% (inactive)
